# Test results reported in paper PMC4336329 (PLoS ONE, 2015).
# Among all 310,000 compounds or so, about 14,000 (4.5%) showed an effect of 50% or more. The effect is printed as a negative number. This is one part of a sample in which strong results are shown more often than they occur.
# Target: human ether-à-go-go-related gene (hERG) potassium channel (human, UniProt Q12809)
# Experiment: primary screen, population patch clamp on CHO cells stably expressing hERG; higher = less effect of the substance
# 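Note: peak tail current of the secondary pulse compared with the same well before compound.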
# Chain of human ether-à-go-go-related gene (hERG) potassium channel (Q12809 whole entry, looked up): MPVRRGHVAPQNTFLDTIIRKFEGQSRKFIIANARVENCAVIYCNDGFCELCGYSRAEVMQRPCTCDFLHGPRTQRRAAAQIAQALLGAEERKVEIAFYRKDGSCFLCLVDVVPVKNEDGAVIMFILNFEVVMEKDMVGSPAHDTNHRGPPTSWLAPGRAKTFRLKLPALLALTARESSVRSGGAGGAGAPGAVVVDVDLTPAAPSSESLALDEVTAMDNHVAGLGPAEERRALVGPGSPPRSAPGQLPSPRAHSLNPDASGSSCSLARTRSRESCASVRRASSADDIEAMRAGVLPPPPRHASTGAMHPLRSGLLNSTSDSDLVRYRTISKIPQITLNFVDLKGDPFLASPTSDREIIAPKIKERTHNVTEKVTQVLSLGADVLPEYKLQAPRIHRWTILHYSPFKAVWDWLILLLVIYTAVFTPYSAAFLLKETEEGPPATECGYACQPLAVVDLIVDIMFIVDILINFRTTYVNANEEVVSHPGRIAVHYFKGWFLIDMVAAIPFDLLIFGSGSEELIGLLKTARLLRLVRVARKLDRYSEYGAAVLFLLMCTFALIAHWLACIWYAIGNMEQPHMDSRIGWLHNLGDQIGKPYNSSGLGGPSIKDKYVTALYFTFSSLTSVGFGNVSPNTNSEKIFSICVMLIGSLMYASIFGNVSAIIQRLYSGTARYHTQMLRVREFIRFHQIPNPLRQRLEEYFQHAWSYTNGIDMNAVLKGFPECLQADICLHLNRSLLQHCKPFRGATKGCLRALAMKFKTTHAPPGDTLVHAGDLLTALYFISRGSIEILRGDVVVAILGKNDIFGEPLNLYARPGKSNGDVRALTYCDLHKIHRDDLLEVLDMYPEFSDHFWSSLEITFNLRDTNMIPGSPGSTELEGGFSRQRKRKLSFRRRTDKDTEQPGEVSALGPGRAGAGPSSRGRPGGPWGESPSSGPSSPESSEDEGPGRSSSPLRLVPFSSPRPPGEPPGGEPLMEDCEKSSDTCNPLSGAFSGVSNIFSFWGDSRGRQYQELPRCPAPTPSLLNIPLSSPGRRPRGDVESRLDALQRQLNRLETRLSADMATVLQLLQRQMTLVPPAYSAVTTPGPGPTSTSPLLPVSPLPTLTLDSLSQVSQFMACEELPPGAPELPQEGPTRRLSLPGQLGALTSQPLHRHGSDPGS
row,SMILES,"hERG current change (%, negative = inhibition) at 10uM [%]"
1,COC(=O)CSc1nc(C)cc(N2CCOCC2)n1,7.89
2,COc1ccc(CN2CCC(N(CCc3ccccc3)Cc3ccccc3)CC2)c(OC)c1.O=C(O)C(=O)O,-74.5
3,Cc1cccc(NC(=O)c2sc3nc4c(c(-c5ccco5)c3c2N)CCC4)c1,-3.19
4,O=C(C1=C[C@@H](c2ccc(Br)cc2)C[C@@H](OCCCCO)O1)N1CCN(Cc2ccc3c(c2)OCO3)CC1,-55.3
5,O=C(Nc1cccc(Cl)c1N1CCCC1)c1ccc(Br)o1,-5.58
6,CCN(CC)C(=O)C1CCCN(C/C=C/c2ccccc2)C1 (stereo not drawn),-40.8
7,CN(CCOc1ccccc1)C(=O)C1CCN(C(=O)c2ccc(F)cc2)CC1,-19.9
8,CC1CC(C)CN(C(=O)Cn2c(=O)oc3cc(S(=O)(=O)N4CCCC4)ccc32)C1 (stereo not drawn),-3.39
9,CN(C)C(CNC(=O)c1cccs1)c1cccnc1 (stereo not drawn),18.7
10,Cc1nc(N=Nc2ccc(O)cc2)n[nH]1,7.01
11,Cc1nc2cc(C(=O)N3CCc4ccccc43)ccc2n1-c1ccc(F)c(F)c1,-69.7
12,Cc1[nH]n(-c2ccc([N+](=O)[O-])cc2)c(=O)c1C=NCCc1c(C)[nH]c2ccccc12,1.38
13,COc1cc(CN2CCC(Cc3ccccc3)CC2)c([N+](=O)[O-])cc1OC,0.589
14,Cc1ccccc1-c1ncc(CN2CCC(CO)(CCCc3ccccc3)CC2)cn1,-10.9
15,Cc1onc(-c2ccccc2)c1C(=O)N1CCN(Cc2ccc3c(c2)OCO3)CC1.Cl,17.5
16,Cc1ccc(-n2nc(C(=O)NN)c(C)c(C#N)c2=O)cc1Cl,14.5
17,O=C1CS/C(=N\NC(=O)c2ccccc2)N1,15.6
18,OC(CNCc1ccccc1)(c1ccccc1)c1ccccc1,-9.7
19,COc1ccc(Nc2nnc(SCc3cc(=O)n4ccsc4n3)s2)cc1,-68.9
20,CC(=O)Nc1ccc(OCCC[n+]2ccccc2)cc1.[Cl-],40.4
21,O=C(c1cc(-c2ccc(Cl)cc2)n[nH]1)N1CCN(C(=O)c2ccco2)CC1,-68.9
22,COC(=O)c1cc(S(=O)(=O)NCCc2ccccc2)c[nH]1,5.93
23,O=C(Cc1ccc(F)cc1)Nc1c(C(=O)N2CCN(c3ncccn3)CC2)oc2ccccc12,-56
24,CC(C)C1N=C2c3ccccc3N=C(SCc3cc(=O)n4cc(Cl)ccc4n3)N2C1=O (stereo not drawn),-67
25,O=C(CN(Cc1ccccc1)S(=O)(=O)c1ccccc1)N/N=C/c1ccc2c(c1)OCO2,8.28
26,CC(C)n1nnc2ccccc2c1=O,10
27,CCN(Cc1ccncc1)C(=O)c1cc(COc2c(C)cccc2C)on1,-75.3
